Hit rate of the full screen: of about 39,000 compounds, about 1,500 (3.8%) were called active. Only a selection was taken, and actives are over-represented in it overall.

The subject of this experiment is HSkMC (human skeletal muscle cells). The experiment is described as follows: cytotoxicity call (relative viability < 0.9). The conditions noted are these: 10 µM.
As to `NC1N[C@H]2CCCC[C@@H]2N1`, the cytotoxicity call was “inactive”. In the case of `CCC1(O)C(=O)OCc2c1cc1n(c2=O)Cc2cc3ccccc3nc2-1` (stereo unspecified), the cytotoxicity call was “inactive”.

In the case of `CCOC1OC2OC3(C)CCC4C(C)CCC(C1C)C24OO3` (stereo unspecified), the cytotoxicity call was “inactive”. As to `Oc1ccc(Cl)cc1Cc1cc(Cl)ccc1O`, the cytotoxicity call is “inactive”. In the case of `NC(=O)CN1CC[C@@H](NC(=O)[C@@H]2CCCN2)C1=O`, the cytotoxicity call was “inactive”. Regarding `CCCCCCCCCCCCCCCC[n+]1ccccc1`, the cytotoxicity call was “active”. In the case of `Nc1ccc2c(c1)CNCC2`, the cytotoxicity call is “inactive”. On to `Cc1n[nH]c(=O)nc1N1CCN(C)CC1`, for which the cytotoxicity call was “inactive”. As to `CC1OC(OC2CCC3(C=O)C4CCC5(C)C(C6=CC(=O)OC6)CCC5(O)C4CCC3(O)C2)C(O)C(O)C1O` (stereo unspecified), the cytotoxicity call was “active”. As for `CCN(C)C(=O)Oc1cccc(C(C)N(C)C)c1.O=C(O)C(O)C(O)C(=O)O` (stereo unspecified), the cytotoxicity call was “inactive”. The same measure for `CC[C@@H](C)C(=O)O[C@H]1[C@H](O)[C@H]2[C@@H](CN3C[C@@H](C)CC[C@@H]3[C@@]2(C)O)[C@H]2C[C@]34O[C@]5(O)[C@@H](OC(=O)[C@@](C)(O)[C@@H](C)O)CC[C@@]3(C)[C@@H]5[C@@H](OC(C)=O)[C@@H](OC(C)=O)[C@@H]4[C@@]21O`: “inactive”.

On to `C#CC1(O)CCC2C3CCC4=CC(=O)CCC4(C)C3CCC21C` (stereo unspecified), for which the cytotoxicity call is “inactive”. Take `CC(=O)CC1CCCCN1.Cl` (stereo unspecified): the cytotoxicity call was “inactive”. Take `CN1CCN(C(=O)CN=[N+]=[N-])CC1`: the cytotoxicity call was “inactive”. Take `CC(=CCn1c[n+](C)c2c(N)ncnc21)CCC1(C)C(C)CCC2(C)C(C)=CCCC21.[Cl-]` (stereo unspecified): the cytotoxicity call was “inactive”.

Consider `Nc1ccccc1-c1ccccc1`, for which the cytotoxicity call is “inactive”. Consider `COC(=O)[C@]1(Cc2ccccc2N=[N+]=[N-])N=C(c2ccc(OCCCO)cc2)O[C@@H]1c1ccccc1N=[N+]=[N-]`, for which the cytotoxicity call is “active”. For `CCCCCCCCCc1ccc(O)cc1`, the cytotoxicity call is “active”. For `CC(=O)O[C@H]1C(=O)[C@]2(C)[C@@H](O)C[C@H]3OC[C@@]3(OC(C)=O)[C@@H]2[C@H](OC(=O)c2ccccc2)[C@]2(O)C[C@H](O)C(C)=C1C2(C)C`, the cytotoxicity call was “inactive”. Turning to `CN1CCc2cc3c(cc2C1O)OCO3.Cl` (stereo unspecified), the cytotoxicity call was “inactive”. Consider `Cc1cc(C(C#N)c2ccc(Cl)cc2)c(Cl)cc1NC(=O)c1cc(I)cc(I)c1O` (stereo unspecified), for which the cytotoxicity call was “inactive”. With `COc1cc2c3cc1Oc1c(OC)c(OC)cc4c1C(Cc1cccc(c1)Oc1ccc(c(O)c1)CC3N(C)CC2)N(C)CC4.Cl.Cl` (stereo unspecified), the cytotoxicity call was “inactive”. `O=C1C[C@H](c2ccccc2)[C@@H]2CNCCN12`: the cytotoxicity call is “inactive”. To `COc1cc2c(cc1OC)C1C(=O)c3ccc4oc(C(C)C)cc4c3OC1CO2` (stereo unspecified) belongs “inactive”. Consider `O/N=C1\CN2CCC1CC2`, for which the cytotoxicity call is “inactive”. The same measure for `CC(N)(Cc1ccccc1)c1ccccc1` (stereo unspecified): “inactive”. With `[N-]=[N+]=CC(=O)OCC(N)C(=O)O` (stereo unspecified), the cytotoxicity call is “inactive”. Turning to `CC1=NCCc2c1[nH]c1cc(O)ccc21.Cl.O.O`, the cytotoxicity call was “inactive”. For the compound `O=C(O)C[C@@H]1CC[C@H]2NC[C@@H](O)COC[C@@H]2O1`, the cytotoxicity call was “inactive”. As to `O=C(NC(=O)c1c(F)cccc1F)Nc1cc(Cl)c(OC(F)(F)[C@@H](F)C(F)(F)F)cc1Cl`, the cytotoxicity call is “active”. As for `NCc1[nH]nc2cc(F)ccc12`, the cytotoxicity call was “inactive”. Turning to `CC1=C[C@H]2O[C@@H]3[C@H](O)[C@@H](O[C@H]4O[C@H](CO)[C@@H](O)[C@H](O)[C@H]4O)[C@](C)([C@@]2(CO)CC1)[C@]31CO1`, the cytotoxicity call was “active”. To `CC1CCC2(NC1)OC1CC3C4CC=C5CC(O)CCC5(C)C4CCC3(C)C1C2C` (stereo unspecified) belongs “inactive”. The same measure for `Cl.c1ccc2c(c1)OCC(C1=NCCN1)O2` (stereo unspecified): “inactive”.

For `Cc1ccc(OC(=O)N(C)C[C@H]2OCc3ccccc3-c3c(n(C)c4ccccc34)C(=O)N([C@@H](C)CO)C[C@@H]2C)cc1`, the cytotoxicity call was “inactive”.

On to `C[C@@H]1C(=O)O[C@H]2[C@H](O)[C@@]34[C@@H]5OC(=O)[C@@]3(O[C@@H]3OC(=O)[C@H](O)[C@@]34[C@H](C(C)(C)C)[C@H]5O)[C@@]12O`, for which the cytotoxicity call was “inactive”. `C[C@H]1CN([C@@H](C)CO)C(=O)CCCn2cc(nn2)CO[C@H]1CN(C)C(=O)Oc1ccc2ccccc2c1`: the cytotoxicity call is “inactive”. The same measure for `C=CCC1(O)CCC2C3CCC4=CC(=O)CCC4=C3C=CC21C` (stereo unspecified): “inactive”; for `CN1C(=O)[C@@]23C[C@]4([C@@]56C[C@]78SS[C@](CO)(C(=O)N7[C@@H]5Nc5ccccc56)N(C)C8=O)c5ccccc5N[C@H]4N2C(=O)[C@@]1(CO)SS3`: “active”; for `CN1C[C@@H](NC(=O)C2CC2)[C@H]2OCCC[C@H]21`: “inactive”. For `O=C(O)CC[C@@H](CP(=O)(O)O)C(=O)O`, the cytotoxicity call is “inactive”.

Consider `CO[C@@H]1C[C@@H](C[C@H]2CC[C@H](C)[C@H]([C@@H](C)C(=O)O)O2)O[C@]2(O[C@](C)([C@H]3CC[C@@](C)([C@H]4O[C@@H]([C@H]5O[C@@](O)(CO)[C@H](C)C[C@@H]5C)C[C@@H]4C)O3)C[C@H]2C)[C@@H]1C`, for which the cytotoxicity call was “active”. In the case of `COc1cccc(N=[N+]=[N-])c1`, the cytotoxicity call is “inactive”.

With `Br.COC(=O)C1=CCCN(C)C1`, the cytotoxicity call was “inactive”. For `CNc1ccc2oc(C[C@H]3O[C@@]4(CC[C@H]3C)O[C@H]([C@H](C)C(=O)c3ccc[nH]3)[C@H](C)C[C@H]4C)nc2c1C(=O)O`, the cytotoxicity call was “active”.

As to `O=C1[O][SbH]23[O]C(=O)[C@H]([O]2)[C@H]2[O][SbH]4([O]C(=O)[C@H]([O]4)[C@H]1[O]3)[O]C2=O`, the cytotoxicity call is “active”. Consider `CC(=O)O[C@H]1C[C@@H](OC(C)=O)C(C)(C)[C@@H]2C[C@@H](OC(C)=O)[C@]3(C)[C@H](CC[C@@]4(C)[C@H](c5ccoc5)C[C@H]5O[C@@]534)[C@@]12C`, for which the cytotoxicity call was “inactive”. Regarding `c1ccc2cc3c(cc2c1)-c1cccc2cccc-3c12`, the cytotoxicity call is “inactive”. To `CC(C)C[C@@H]1C(=O)N2CCC[C@@H]2[C@]2(O)O[C@@](NC(=O)[C@@H]3C=C4c5cccc6[nH]cc(c56)C[C@@H]4N(C)C3)(C(C)C)C(=O)N12` belongs “inactive”; to `CC(=O)O.Cc1cc2c(C(C)C)c(O)c(O)c(C=O)c2c(O)c1-c1c(C)cc2c(C(C)C)c(O)c(O)c(C=O)c2c1O`, “inactive”; to `OCC(Br)(Br)Br`, “inactive”.

Values taken from the antibiotic and cytotoxicity screens of Wong et al. (2023).
